This is an account of results in PubChem BioAssay (NCATS).

Assay [1] is described as follows: Drug repurposing screens with cells derived from glioblastoma tumor samples (AID 1345199). Further: nearly all actives have a fitted effect of over 40% in size. Further: potency means the concentration at half of the fitted maximal effect. On activity, negative = cell killing: on the % scale 0 is the no-effect control and ±100 the full control effect. The note with it: GBM patient neurospheres viability, ATP luminescence, 48 h. The method in brief:
(§1)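 Primary testing used CD133+ neurospheres from four GBM patients, seven concentrations, 48 h exposure and ATP-based viability; confirmation added three slower-growing patient lines.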

In a further assay the test system is astro (control astrocytes). The assay is described as above. The note with it: viability, ATP luminescence, 48 h; series mostly up to 45.9 µM. The method in brief: as §1
Assay [2] deals with Nuclear receptor subfamily 1 group I member 2 (Rattus norvegicus) (UniProt Q9R1A7). Put plainly: qHTS assay for small molecule activators of the rat pregnane X receptor (rPXR) signaling pathway (AID 651751; call rule not given here; further: 0% is about no effect). The note with it: rPXR reporter cells, luciferase (One-Glo), 24 h. For orientation: qHTS replaces the single test concentration by a dilution series.
The nature of assay [3]: qHTS assay for small molecule activators of the human pregnane X receptor (PXR) signaling pathway (AID 720659; call rule not given here; further: 0% is about no effect). The conditions noted are these: DPX-2 HepG2 CYP3A4-luciferase, 24 h; series mostly up to 92.3 µM.
Where [4] appears, read: at 45.9 µM (top of the series), tumour line B.
[5] abbreviates: at 45.9 µM (top of the series), tumour line D.
The mark [6] stands for this setting: at 46 µM (top of the series), tumour line A.
[7] abbreviates: at 46.1 µM (top of the series), tumour line C.

SMILES strings stand for the structures. Several values for one entry are separate records, joined by “and”; a condition that tells them apart may be missing. Equal values may be shown once. A number with no mark means an inactive call. Results filed as inconclusive are left out. Activity calls are given as the source filed them. Unless noted, the call rests on the fitted dose curve; in most records, active means well fitted inhibition curve with a large enough effect; inconclusive means small, poorly fitted or top-dose-only effect; inactive means flat fitted curve, though single readings scatter.

Chain of Nuclear receptor subfamily 1 group I member 2 (Rattus norvegicus) (Q9R1A7 whole entry, looked up): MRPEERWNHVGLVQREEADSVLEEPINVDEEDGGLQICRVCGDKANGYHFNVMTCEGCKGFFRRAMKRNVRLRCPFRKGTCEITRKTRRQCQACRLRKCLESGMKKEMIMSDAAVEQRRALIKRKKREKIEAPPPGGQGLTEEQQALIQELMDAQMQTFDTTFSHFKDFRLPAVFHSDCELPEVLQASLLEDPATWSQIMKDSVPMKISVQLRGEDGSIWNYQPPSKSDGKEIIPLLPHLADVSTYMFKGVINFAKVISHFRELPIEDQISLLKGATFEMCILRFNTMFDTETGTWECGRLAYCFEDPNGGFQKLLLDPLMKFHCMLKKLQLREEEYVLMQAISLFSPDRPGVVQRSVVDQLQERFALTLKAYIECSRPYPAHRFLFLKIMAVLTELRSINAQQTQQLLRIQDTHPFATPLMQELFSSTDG

For the compound `O=CC=O`, the activity, negative = cell killing is 0.224% in assay [1] (setting [4]), -5.05% in assay [1] (setting [5]), -22.3% in assay [1] (setting [6]) and 29.7% in assay [1] (setting [7]). In the assay with astro, the Potency result is “inactive”. For the same compound, the max response in assay [2] was -6.34%. For the same compound, the result in assay [3] was inactive.
Turning to `CCON=O`, the activity, negative = cell killing is -13.3% in assay [1] (setting [4]), 8.29% in assay [1] (setting [5]) and -23.8% in assay [1] (setting [7]). Also, the Potency in assay [1] (tumour line A) was 0.224 µM (active). The Potency result with astro was “inactive”.
With `CCC1(c2ccccc2)C(=O)NC(=O)NC1=O`, the activity, negative = cell killing was -10.3% in assay [1] (setting [4]), 2.64% in assay [1] (setting [5]), -5.16% in assay [1] (setting [6]) and 3.61% in assay [1] (setting [7]). Moreover, the Potency result in the assay with astro was “inactive”.
For `FC(F)OC(F)(F)C(F)Cl` (stereo unspecified), the activity, negative = cell killing in assay [1] (setting [4]) is -9.16%; in assay [1] (setting [5]), 6%; in assay [1] (setting [6]), -21%; in assay [1] (setting [7]), -2.93%. Further, the Potency entry in the assay on astro was “inactive”.
For `CC(N)Cc1ccc(O)cc1` (stereo unspecified), the activity, negative = cell killing is -3.82% in assay [1] (setting [4]), -1.1% in assay [1] (setting [5]), -18.1% in assay [1] (setting [6]) and 5.3% in assay [1] (setting [7]). Further, the Potency entry in the assay with astro was “inactive”.
For `CCC1(C)CC(=O)NC(=O)C1`, the activity, negative = cell killing was -7.73% in assay [1] (at 20 µM (top of the series), tumour line C); -6.36% in assay [1] (at 21.2 µM (top of the series), tumour line B); -5.16% in assay [1] (at 21.2 µM (top of the series), tumour line D); -9.96% in assay [1] (at 21.3 µM (top of the series), tumour line A). Also, the Potency result in the assay on astro is “inactive”.
Turning to `c1cc2c(c(NC3=NCCN3)c1)CCCC2`, the results for the activity, negative = cell killing in assay [1] (setting [4]), in assay [1] (setting [5]) and in assay [1] (setting [7]) were -18.6%, -28.2% and 1.62%, respectively. In addition, the Potency in assay [1] (tumour line A) was 14.1 µM (active). Also, in the assay with astro, the Potency result was “inactive”.
`CC(C)CCON=O`: the activity, negative = cell killing was 0.0037% in assay [1] (setting [4]), -3.58% in assay [1] (setting [5]), -24.7% in assay [1] (setting [6]) and 2.53% in assay [1] (setting [7]). Further, the Potency entry in the assay with astro was “inactive”. Further, the max response in assay [2] is 1.54%. For the same compound, the outcome in assay [3] was inactive.
Consider `S=C(S)N1CCNCC1`, for which the activity, negative = cell killing in assay [1] (setting [4]) is -3.67%; in assay [1] (setting [5]), -4.89%; in assay [1] (setting [6]), -30%; in assay [1] (setting [7]), -13.9%. In the assay with astro, the Potency entry was “inactive”.
For `CC(=O)OO`, in that order: -7.1%, -0.699%, -24.9%, 3.69% and “inactive”.
`CCOC(=O)/C=C(C)/C=C/C[C@@H](C)CCCC(C)C`: the activity, negative = cell killing is -7.77% in assay [1] (setting [4]), 3.89% in assay [1] (setting [5]), -29.3% in assay [1] (setting [6]) and -6.42% in assay [1] (setting [7]). In the assay on astro, the Potency entry was “inactive”.
Taken in the same sequence, the figures for `C#CCN1CC(=O)N(COC(=O)C2C(C=C(C)C)C2(C)C)C1=O` (stereo unspecified) were -9.8%, 15.2%, -23.1%, -15.9% and “inactive”.
In the case of `CCN(CC)C(=O)N[C@H]1C[C@@H]2c3cccc4[nH]cc(c34)C[C@H]2N(C)C1`, the activity, negative = cell killing in assay [1] (setting [4]) is -22.5%; in assay [1] (setting [5]), -14.1%; in assay [1] (setting [7]) it was -20.3%. In addition, in assay [1] (tumour line A), the Potency is 22.4 µM (active). Also, the Potency entry with astro was “inactive”.
Take `CCCCCl`: the activity, negative = cell killing in assay [1] (setting [4]) was -5.4%; in assay [1] (setting [5]), -17.7%; in assay [1] (setting [6]), -20.4%; in assay [1] (setting [7]) it was 7.44%. For the same compound, in the assay on astro, the Potency entry is “inactive”. Besides, in assay [2], the max response is -2.58%. Besides, the result in assay [3] was inactive.
Regarding `Oc1ccc2c3c1O[C@H]1[C@@H](O)CC[C@@]4(O)[C@@H](C2)N(CC2CCC2)CC[C@]314`, the activity, negative = cell killing in assay [1] (setting [4]) is -15.8%; in assay [1] (setting [5]), -17.2%; in assay [1] (setting [6]) it was 7.3%; in assay [1] (setting [7]) it was -0.783%. Also, the Potency entry with astro was “inactive”.
Turning to `CCC(C)(S(=O)(=O)CC)S(=O)(=O)CC`, the activity, negative = cell killing in assay [1] (setting [4]) is -9.18%; in assay [1] (setting [5]), -21.6%; in assay [1] (setting [6]), -5.61%; in assay [1] (setting [7]), -8.4%. In the assay on astro, the Potency result is “inactive”.
Regarding `COc1ccc2c3c1O[C@H]1C(=O)CC[C@H]4[C@@H](C2)N(C)CC[C@]314`, the activity, negative = cell killing in assay [1] (setting [4]) was -6.83%; in assay [1] (setting [5]) it was -23.5%; in assay [1] (setting [6]) it was -21.5%; in assay [1] (setting [7]), -7.26%. In addition, the Potency entry in the assay with astro is “inactive”.
Consider `CCCCC[C@@H](O)C1C(=O)OC(C)[C@H](O)/C=C/C=C/C=C/C=C/C=C(\C)C(O)C(O)C(O)C[C@H](O)C[C@H](O)C[C@H](O)C[C@H](O)C[C@@H]1O` (stereo partly specified), for which the activity, negative = cell killing was -7.45% and 7.1% in assay [1] (setting [4]); 14.9% and -7.76% in assay [1] (setting [5]); -18.3% and -29% in assay [1] (setting [6]); -15.7% and -7.35% in assay [1] (setting [7]). Also, the Potency result in the assay with astro is “inactive”.
